Test system: CLK4
Conditions: concentration: 1 μM, replicates: in singlicate; n = 1
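Note: KINOMEscan kinase panel screen.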

SMILES | %Inh [%]
COC(=O)Nc1nc2cc(Oc3ccc(NC(=O)Nc4cccc(SC)c4)cc3)ccc2[nH]1.Cl [GW697999] | 24
CC(C)NCC(Cc1ccccc1)NC(=O)c1cc(Br)c(-c2ccnc3[nH]ccc23)s1.Cl.Cl (stereo not drawn) [GSK1383281] | 25
N#Cc1cnc2cc(-c3cnc(CNCCN4CCOCC4)s3)ccc2c1Nc1ccc(Oc2ccccc2)cc1 [GW664114] | 95.2
Cc1cc(-c2c(-c3ccc(F)cc3)ncn2CCCN2CCOCC2)nc(N)n1 [SB-222517] | 16
CN(C)CCNS(=O)(=O)c1ccc(-c2ccnc3[nH]ccc23)cc1 [GSK977620] | 94.4
CN(c1ccc(NC(=O)Nc2cccc(Cl)c2)cc1)c1ccnc(N)n1.Cl [GW830707] | 0
Cl.O=C(Nc1ccc(Oc2ccc3[nH]c(NC(=O)c4ccco4)nc3c2)cc1)Nc1cc(C(F)(F)F)ccc1F [GW683134] | 61
Cl.Cl.NC(CNC(=O)c1cc(Br)c(-c2ccnc3[nH]ccc23)s1)c1ccccc1 (stereo not drawn) [GSK1322949] | 91.5
COc1ccc(C2=C(Nc3cccc(O)c3)C(=O)NC2=O)cc1 [SB-390766] | 85
Nc1cccc(-c2ccc3c(N)n[nH]c3c2)c1 [GSK2193613] | 64
Cl.Cl.NCC(NC(=O)c1cc(-c2cccnc2)c(-c2ccnc3[nH]ccc23)s1)c1ccccc1 (stereo not drawn) [GSK1323434] | 60
COc1ccc(NC(=O)c2ccoc2)cc1-c1ccc(C(=O)NCC2CC2)cc1 [GW810437] | 6
CC(C)(C)c1ccc(C(=O)Nc2cn3cc(-n4ccnc4)ccc3n2)cc1 | 84
Cc1ccc(Nc2ccnc(Nc3ccc(C)c(F)c3)n2)cc1O.Cl [GW582868] | 14
Cc1ccc(NC(=O)c2cccc(N3CCCCC3)c2)cc1-c1ccc(C(=O)NCC2CC2)cc1 [GSK1917008] | 32
COc1cccc(C2=C(Nc3cccc(O)c3)C(=O)NC2=O)c1 [SB-390771] | 72
CSc1ccc(NC2=C(c3ccc(Cl)cc3)C(=O)NC2=O)cc1 [SB-317658] | 19
Cc1cc(-c2ccnc(Nc3cccc(C#N)c3)n2)cc(C)c1O [GSK1440913] | 95.8
O=C(Nc1n[nH]c2cc(-c3cccs3)ccc12)C1CC1 [SB-731284] | 0
CCn1cnc2c(NCc3ccccc3)ncnc21 [SKF-96418] | 14
Cn1cc(-c2ccc3c(c2)CCN3C(=O)Cc2cc(F)cc(F)c2F)c2c(N)ncnc21 [GSK2634140] | 16
O=C(O)C(F)(F)F.O=c1[nH]ccc2nc(N[C@@H]3CCNC3)nc(Nc3ccc4c(c3)S(=O)(=O)CC4)c12 [GSK2181306] | 80
COc1cccc(NC(=O)NCCNc2ccnc(Nc3ccc(F)cc3)n2)c1 [GSK1379879] | 20
CN1CCN(Cc2ccc(NC(=O)Nc3ccc(N(C)c4ccnc(Nc5ccc(CS(C)(=O)=O)cc5)n4)cc3)cc2)CC1.Cl [GW827654] | 0

Source: paper PMC5540273 (PLoS ONE, 2017)
